Data from PubChem BioAssay AID1851 (National Center for Advancing Translational Sciences (NCATS), 2009).
Where “and” joins values, the source holds several entries; their conditions need not be identical. Equal entries are not always repeated. Out of some 16,000 compounds screened, about 5,800 (36%) were called active. Another 23% or so got no clear call; they are omitted. The list shows a part of the results. A number with no mark means an inactive call. Calls follow the shape of the dose curve; as a rule, active = well fitted curve in the direction sought with a large enough effect; inconclusive = small, poorly fitted or top-dose-only effect, or effect the other way; inactive = no such curve, though single readings can be large or run the other way.

Biological target: Cytochrome P450 2C19 (Homo sapiens) (UniProt P33261)
Sequence (P33261 whole entry, looked up): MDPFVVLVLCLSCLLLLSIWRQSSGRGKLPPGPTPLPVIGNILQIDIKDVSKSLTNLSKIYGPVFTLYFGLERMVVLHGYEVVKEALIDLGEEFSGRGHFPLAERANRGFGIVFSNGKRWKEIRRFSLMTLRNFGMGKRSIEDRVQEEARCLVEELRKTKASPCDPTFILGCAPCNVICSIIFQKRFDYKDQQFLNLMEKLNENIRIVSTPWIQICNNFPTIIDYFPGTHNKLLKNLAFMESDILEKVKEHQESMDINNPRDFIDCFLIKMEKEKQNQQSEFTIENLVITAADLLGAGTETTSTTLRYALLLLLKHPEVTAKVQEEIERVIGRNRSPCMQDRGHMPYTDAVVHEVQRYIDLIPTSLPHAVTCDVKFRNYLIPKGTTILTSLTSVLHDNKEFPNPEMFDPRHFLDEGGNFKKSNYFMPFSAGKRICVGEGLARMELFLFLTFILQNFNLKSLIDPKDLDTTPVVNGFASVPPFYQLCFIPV
Experiment: Cytochrome panel assay with activity outcomes
Conditions: recombinant CYP, pro-luciferin dealkylation, luminescence, p450-cyp2c19; series mostly up to 57.1 µM
% is scaled to controls: 0 for no effect and ±100 for the full control effect.

| SMILES | AC50 | activity, negative = inhibition |
| --- | --- | --- |
| Cc1cc(C(C)(C)CC(C)(C)C)ccc1OCCOCC[N+](C)(C)Cc1ccccc1 | inactive | – |
| COc1cccc(-c2ccc3ncnc(NCc4ccc(OC)cc4OC)c3c2)c1 | 10 µM (active) | – |
| CCOC(=O)c1c(-c2ccc(OC)cc2)csc1NC(=O)CCN1C(=O)c2ccccc2C1=O | 5.62 µM (active) | – |
| Cc1noc(C)c1-c1nc(NC2CCNCC2)c2ccccc2n1 | inactive | – |
| C[C@@H](CN(C)C)CN1c2ccccc2CCc2ccccc21 | inactive | – |
| Cc1cc(C)cc(NC(=O)N2CCCC2C(=O)Nc2ccc(-n3cnnn3)c(C)c2)c1 (centres undefined) | 0.282 µM (active) | – |
| CC(=O)OC[C@@H]1O[C@H](CCO/N=C(\C)CCN2CCc3nc(-c4ccccc4)c(-c4ccccc4)cc3C2)C=C[C@@H]1OC(C)=O | – | -28.2% [at 11.4 µM] |
| CCOC(=O)Cc1csc(NC(=O)c2ccc(Cl)nc2)n1 | 10 µM (active) | – |
| FC(F)(F)c1ccccc1-c1nccc(NCc2cccs2)n1 | 2 µM (active) | – |
| NC(=O)CCCC1=NS(=O)(=O)c2ccccc2N1 | inactive | – |
| CCN(CC)CCc1nc(-c2ccccc2)no1 | inactive | – |
| O=[N+]([O-])c1ccccc1N=Nc1c(O)[nH]c2ccc(S(=O)(=O)O)cc12 | – | -23.2% [at 11.4 µM] |
| CCCCN(CCCC)CCCOC(=O)c1ccc(N)cc1 | – | -26.5% [at 25.6 µM] |
| CCC1CCCCN1CCn1c(=S)[nH]c2cc(OC)c(OC)cc2c1=O (centres undefined) | inactive | – |
| CCOc1ccc(N2CC(C(=O)NCc3cccc(C)c3)CC2=O)cc1 (centres undefined) | 7.94 µM (active) | – |
| CC(Oc1ccccc1)C(=O)Nc1nc2c(s1)C(=O)CC(C)(C)C2 (centres undefined) | 7.08 µM (active) | – |
| CCC(=O)OCc1c(C(F)(F)F)nn(C)c1Sc1ccc(F)cc1 | 1.41 µM (active) | – |
| CC(C)C[C@H](NC(=O)N1CCCCCC1)C(=O)N[C@H](Cc1cn(C)c2ccccc12)C(=O)N[C@H](Cc1ccccn1)C(=O)O | inactive | – |
| CCn1c(SCC(=O)NC2CCCc3ccccc32)nnc1-c1cccs1 (centres undefined) | 7.94 µM (active) | – |
| Cc1ccc(C(=O)Nc2cc(Cl)ccc2OC(=O)c2ccc(C)cc2)cc1 | 11.2 µM (active) | – |
| COc1ccc(-c2cc(C(=O)Nc3nc4c(C)cccc4s3)c3ccccc3n2)cc1OC | 2.51 µM (active) | – |
| Cc1cc(NC(=O)c2nn(C)c(C)c2[N+](=O)[O-])no1 | inactive | – |
| CC(C)Cc1nc(N2CCN(C(=O)c3ccccc3)CC2)c(C#N)c2c1CCC2 | 2.51 µM (active) | – |

| SMILES | AC50 | activity, negative = inhibition |
| --- | --- | --- |
| COCCn1c(=O)c(-c2ccc(OC)cc2)nc2cnc(N3CCOCC3)nc21 | inactive | – |
| C[C@H](NC(=O)Cn1cncn1)c1ccccc1 | inactive | – |
| CCCCOC(=O)CSc1nnc(-c2cc(OC)c(OC)c(OC)c2)o1 | 15.8 µM (active) | – |
| Clc1ccc(Cn2c(CN3CCCC3)nc3ccccc32)cc1 | 0.2 µM (active) | – |
| S=C(Nc1ccc2c(c1)Cc1ccccc1-2)Nc1ccc2c(c1)Cc1ccccc1-2 | – | -8.36% [at 11.4 µM] |
| c1ccc(CN2CC[C@@H](CNc3ncnc4ccccc34)C2)cc1 | – | -7.26% [at 11.4 µM] |
| CO/N=C\[C@@H](OC)[C@H](C)/C=C\CC(=O)OC | – | -12.9% [at 11.4 µM] |
| CCOc1cc(CN2CCN(c3ccc(C(C)=O)cc3)CC2)ccc1OC | inactive | – |
| CC(C)[C@@H]1NC(=O)[C@H](CCCCN)NC(=O)[C@H](Cc2c[nH]c3ccccc23)NC(=O)[C@H](Cc2ccc(O)cc2)NC(=O)[C@H](C)N(C)C(=O)[C@H](Cc2ccccc2)NC1=O | inactive | – |
| Cc1ccc(S(=O)(=O)Nc2ccccc2C(=O)c2ccc(C)c(C)c2)cc1 | – | 30.1% [at 11.4 µM] |
| CN1[C@@H]2CC[C@H]1CC(OC(=O)c1c[nH]c3ccccc13)C2 (some centres undefined) | inactive | – |
| CCn1c(C)c(C)c2cc(C(=O)Nc3cccc(Cl)c3)ccc21 | 7.08 µM (active) | – |
| O=C(OCC(=O)c1cccs1)c1cccc(C(=O)OCC(=O)c2cccs2)n1 | 17.8 µM (active) | – |
| CN(C)Cc1ccccc1-c1cncnc1NCc1cccnc1 | inactive | – |
| C#CCSc1nnc(-c2cc3c(C(F)(F)F)nn(C)c3s2)n1C | inactive | – |
| CSC(=NC#N)N1CCN(c2ccc(Cl)cc2)CC1 | 0.708 µM (active) | – |
| CN1CCN(CCCNC(=O)c2ccc(CSCc3cccc(Cl)c3)o2)CC1 | inactive | – |
| Cc1ccc(OCC(O)Cn2c3ccccc3c3ccccc32)cc1 (centres undefined) | 1.26 µM (active) | – |
| COc1ccc(C2C(C(=O)c3ccco3)=C(O)C(=O)N2Cc2cccnc2)cc1OC (centres undefined) | inactive | – |
| Cc1nn(C(C)C(=O)Nc2sc3c(c2C#N)CCCC3)c(C)c1[N+](=O)[O-] (centres undefined) | 10 µM (active) | – |
| Nc1ccc(CCNc2ncnc3c2ncn3[C@@H]2O[C@@H](CO)[C@H](O)[C@@H]2O)cc1 | inactive | – |
| CCN1CCC[C@H]1CNC(=O)c1cc(S(N)(=O)=O)ccc1OC | inactive | – |
| CCC(C)[C@H](NC(=O)NC1CCN(Cc2ccccc2)CC1)C(=O)OC (some centres undefined) | inactive | – |

| SMILES | AC50 | activity, negative = inhibition |
| --- | --- | --- |
| COc1ccc(CSc2nnnn2C)cc1[N+](=O)[O-] | 10 µM (active) | – |
| Cc1cccc(C)c1OC[C@@H](N)C(C)C | inactive | – |
| Nc1ccccc1C#Cc1ccccc1 | 10 µM (active) and 5.01 µM (active) | – |
| O=C(NC1CCCC1)c1cnn2c(C(F)(F)F)cc(-c3ccco3)nc12 | 11.2 µM (active) | – |
| COc1ccc2[nH]cc(CCNc3ncncc3-c3cccc(NS(C)(=O)=O)c3)c2c1 | 5.01 µM (active) | – |
| Cc1ccc(-n2c(-c3ccccc3)cc(=O)nc2C)cc1 | inactive | – |
| Cn1c2c(c(=O)n(C)c1=O)[C@@H]1c3c(ccc4ccccc34)OC[C@@H]1CO2 | 14.1 µM (active) | – |
| O=C(NCc1ccc(Cl)cc1)c1ccc(Cl)cc1[N+](=O)[O-] | 1.26 µM (active) | – |
| COc1ccc(-c2cc(C3CCN(c4ccc(C(C)=O)cc4[N+](=O)[O-])CC3)[nH]n2)cc1 | 2.24 µM (active) | – |
| C=C[C@@]1(C)CC(=O)[C@@]2(O)[C@@]3(C)[C@H](O)CCC(C)(C)[C@@H]3[C@H](O)[C@H](OC(C)=O)[C@]2(C)O1 | inactive | – |
| CCn1c2ccccc2c2cc(N=C3SC(CC(=O)Nc4ccccc4OC)C(=O)N3C)ccc21 (centres undefined) | 1.41 µM (active) | – |
| COCCCNC(=O)c1ccc2c(=O)n(CC3CCCO3)c(=S)[nH]c2c1 (centres undefined) | inactive | – |
| O=C(O)[C@@H]1[C@@H](C(=O)NCc2ccccn2)[C@@H]2C=C[C@@H]1O2 | – | 36% [at 11.4 µM] |
| Cc1ccccc1-c1cncnc1NCc1cccs1 | 0.794 µM (active) | – |
| CCNc1ncc2nc(CCc3ccccc3)c(=O)n(CCC#N)c2n1 | 15.8 µM (active) | – |
| COc1ccc(CNc2ncnc3ccc(-c4ccccc4OC)cc23)c(OC)c1 | 7.94 µM (active) | – |
| Cc1ccc(-c2csc(C(C#N)=C3CCCC3)n2)cc1 | 2.24 µM (active) | – |
| CCNc1ncc2nc(-c3cccc(C#N)c3)c(=O)n(CCC#N)c2n1 | inactive | – |
| COc1ncc2ncc(=O)n(Cc3cccs3)c2n1 | inactive | – |
| CC(C)Cn1cnc2c(SCc3ccc(Cl)cc3Cl)nc(N)nc21 | 2 µM (active) | – |
| O=C(O)[C@@H]1[C@@H](C(=O)Nc2ccccc2)[C@@H]2C=C[C@@H]1O2 | – | -3.64% [at 11.4 µM] |
| O=C(Nc1ncc(Cc2cc(Cl)ccc2Cl)s1)c1ccc([N+](=O)[O-])cc1 | 2 µM (active) | – |
| Cc1cccc(Nc2cc(Cl)nc(SCC(=O)O)n2)c1C | inactive | – |

| SMILES | AC50 | activity, negative = inhibition |
| --- | --- | --- |
| CN(C)C(=O)c1ccc(-c2nc(NC3CCNCC3)c3ccccc3n2)cc1 | inactive | – |
| CCOC(=O)c1cc(-c2ccc(Cl)cc2)nc2c1c(C)nn2CCC#N | 14.1 µM (active) | – |
| Cc1cccc(C(=O)NCN2CCN(c3ccccc3C#N)CC2)c1 | inactive | – |
| CC(C)(S)[C@H](N)C(=O)O | – | 4.04% [at 11.4 µM] |
| O=C(O)c1cc2ccccc2c(Cc2cc3ccccc3c(C(=O)O)c2O)c1O (tested in a mixture with another compound) | inactive | – |
| O=C(Cc1cccs1)N1CCC(c2nc3c(nnn3Cc3ccccc3Cl)c(=O)[nH]2)CC1 | 2 µM (active) | – |
| CC(=O)O[C@@H](C)C[N+](C)(C)C | inactive | – |
| CSc1ccc(CNc2ccc(C)c(C)c2)cc1 | 0.0316 µM (active) | – |
| CCNc1ncc2nc(CCc3ccccc3)c(=O)n(CCOC)c2n1 | 10 µM (active) | – |
| Oc1oc(-c2ccccc2)nc1C=Nc1ccccc1 | 3.98 µM (active) | – |
| Cn1sc(NC(=O)c2ccccc2Cl)nc1=O | 14.1 µM (active) | – |
| CCOC(=O)c1nnc(-c2ccccc2)nc1NCc1ccccc1 | 25.1 µM (active) | – |
| Clc1ccc2c(NCCNC3CCCCC3)ccnc2c1 | – | 41% [at 11.4 µM] |
| O=S(=O)(O)c1ccc(-c2nnc(-c3ccccn3)nc2-c2ccc(S(=O)(=O)O)o2)o1 | – | -6.8% [at 11.4 µM] |
| N=C(N)SCc1ccc(Cl)cc1Cl (tested in a mixture with another compound) | – | -2.42% [at 11.4 µM] |
| CC1(C)OC(C(N)=O)C(C(N)=O)O1 (centres undefined) | inactive | – |
| O=S(=O)(O)c1cc(O)c2c(O)c(N=Nc3cccc4ccccc34)c(S(=O)(=O)O)cc2c1 | – | -44.3% [at 11.4 µM] |
| NC(N)=N/N=C\c1ccc(C2CCNCC2)cc1 | – | 23.7% [at 11.4 µM] |
| COC(=O)CNC(=O)CN1C(=O)N(c2ccc(Cl)cc2)C(N(O)C(=O)Nc2ccc(Cl)cc2)C1(C)C (centres undefined) | 14.1 µM (active) | – |
| CN1CCC2(CC1)CCN(C(=O)c1ccncc1)CC2 | inactive | – |
